MARV entry inh – blocks Marburg virus binding to or entry into cells | AID 540276 | actives 1.8% (n = 300,000) | Potency, µM (highest dose often 37.8 µM), inactives show at the top dose activity change, negative = inhibition, hits mostly inhibitors | Marburg virus pseudotyped entry inhibition, cell reporter; calls by dose curve; tested in HEK293 cells; also: potency is read from the fitted curve at half-maximal effect; % is scaled to controls: 0 for no effect and ±100 for the full control effect
Pf growth 48h – inhibits P. falciparum growth in the first generation, 48 h. AID 504832. actives 5.9% (n = 310,000). Potency, µM (doses to about 28.7 µM), for the others: top-dose activity change, negative = inhibition, usual class: inhibitors. P. falciparum luciferase growth in erythrocytes, 48 h; also: potency is read from the fitted curve at half-maximal effect; % is scaled to controls: 0 for no effect and ±100 for the full control effect
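Here the parasites carry a stable luciferase gene and grow inside erythrocytes in Albumax-based RPMI medium with compound for one erythrocytic cycle. Activity is scored as loss of luminescent signal.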
LASV entry inh – blocks Lassa virus binding to or entry into cells; Lassa virus pseudotype entry inhibition, cell reporter; actives 1.2% (n = 300,000); Potency, µM (top dose mostly 37.9 µM), for inactives: at the highest dose activity change, negative = inhibition, hits mostly inhibitors; calls by dose curve; tested in HEK293 cells; also: potency is read from the fitted curve at half-maximal effect; % is scaled to controls: 0 for no effect and ±100 for the full control effect; nearly all actives have a fitted effect of over 50% in size
Shiga inhibitor – blocks Shiga toxin action in Vero cells | Vero cells, Shiga toxin protein synthesis inhibition reporter | inhibition, % at 38.7 µM | actives 9.2% (n = 290,000) | AID 2315; in the data active = inhibition mostly above about 28%, no sharp cut-off; inactive = mostly below about 43%; also: 0% is about no effect
Pf growth 96h – P. falciparum growth inhibition at 96 hours; actives 6.9% (n = 320,000); Potency, µM (series often up to 28.7 µM), inactives show at the highest dose activity change, negative = inhibition, actives largely listed as inhibitors; P. falciparum luciferase reporter growth, 96 h; also: potency is read from the fitted curve at half-maximal effect; % is scaled to controls: 0 for no effect and ±100 for the full control effect
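Parasite growth measured via integrated firefly luciferase reporter in P. falciparum. Infected erythrocytes at 2% hematocrit, 0.05% parasitemia final were treated 96 hours at 37 C under 5% CO2, and luminescence was read.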
CHX counter – counter-screen for Shiga toxin inhibitors: cycloheximide protein synthesis inhibition; cell reporter, cycloheximide protein synthesis inhibition counterscreen; max response, %; actives 12% (n = 300,000); AID 2314; in the data active = max response mostly above about 13%, no sharp cut-off; inactive = mostly below about 14%; also: read at 38.3 µM for the half of the compounds with a filed dose; 0% is about no effect
* hit, by the source's call; [ ] = remark or other dose. Hits are enriched below; roughly 19% of the tested compounds scored in any of these assays. Unless noted, calls follow the shape of the dose curve; as a rule, active = well fitted inhibition curve with a large enough effect; inconclusive = small, poorly fitted or top-dose-only effect, or another doubt; inactive = no such curve, though single readings can be large or run the other way.

What do the screens show for `CCOC(=O)Cc1cnc(NC(=O)c2ccccc2)s1`?
MARV entry inh: -2.9%; Pf growth 48h: 48.9%; LASV entry inh: inconclusive; Shiga inhibitor: 91.0*; CHX counter: 53.0*

What do the screens show for `CC(NC(=O)c1ccc(N(C)C)cc1)C1CC2CCC1C2` (stereo not drawn)?
MARV entry inh: inconclusive; Pf growth 48h: 2.7%; LASV entry inh: -22.9%; Shiga inhibitor: 106.4; CHX counter: 13.8*

What do the screens show for `O=[N+]([O-])c1ccc(N2CCCC2)cc1N1CCCC1`?
MARV entry inh: inconclusive; Pf growth 48h: 2.6%; LASV entry inh: inconclusive; Shiga inhibitor: -9.6; Pf growth 96h: 81.2%; CHX counter: -1.8

How did Cn1c(-c2ccccc2)cc2c3no[n+]([O-])c3ccc21 do in these assays?
MARV entry inh: 3.55µM*; Pf growth 48h: 42.2%; LASV entry inh: 4.47µM*; Shiga inhibitor: 68.0*; Pf growth 96h: 53.1%; CHX counter: 27.5*

Results for O=S(=O)(NCC(c1ccco1)N1CCCCC1)c1cccc(C(F)(F)F)c1 (stereo not drawn) ?
Pf growth 48h: inconclusive; Pf growth 96h: 7.38µM*

Results for Cc1ccc2cc(C#N)c(N3CCN(C)CC3)nc2c1 ?
MARV entry inh: -7.0%; Pf growth 48h: 2.2%; LASV entry inh: 6.8%; Shiga inhibitor: -5.5; Pf growth 96h: 1.2%; CHX counter: -3.4

What do the screens show for `C=CCn1c(=O)/c(=C/c2ccc(Cl)cc2)s/c1=C(\C#N)c1nnc2n1CCCCC2`?
MARV entry inh: -29.4%; LASV entry inh: inconclusive

Results for Cc1ccc(NC(=O)COC(=O)c2ccc(CN3CCCC3=O)cc2)c(Cl)c1 ?
MARV entry inh: 22.0%; Pf growth 48h: -15.0%; LASV entry inh: 14.7%; Pf growth 96h: -3.7%

What do the screens show for `CCOC(=O)c1csc(NC(=O)c2ccccc2)n1`?
Shiga inhibitor: 129.2*; Pf growth 96h: 166.6%; CHX counter: 49.1*

Results for COc1ccc(OCc2cc(C(=O)NC3Cc4ccccc4C3)no2)c(Cl)c1 ?
MARV entry inh: inconclusive; Pf growth 48h: 15.4%; LASV entry inh: inconclusive; Shiga inhibitor: 12.6; Pf growth 96h: 0.6%; CHX counter: -4.1

What do the screens show for `Cc1ccc(OCC(=O)O/N=C(\N)c2ccncc2)cc1C`?
MARV entry inh: -1.3%; Pf growth 48h: 57.2%; LASV entry inh: 14.1%; Shiga inhibitor: 53.9*; Pf growth 96h: -14.1%; CHX counter: 28.9*

How did CN(CC(=O)O/N=C(\N)c1ccccn1)S(=O)(=O)c1ccccc1 do in these assays?
MARV entry inh: 2.0%; Pf growth 48h: 12.0%; LASV entry inh: 13.8%; Shiga inhibitor: 44.0*; Pf growth 96h: 55.6%; CHX counter: 16.9

Results for COc1ccc(NC(=O)CN2C(=O)c3cccnc3Sc3ccccc32)cc1OC ?
LASV entry inh: -14.2%[46.1 µM]

What do the screens show for `Cc1c(CN(C)C)c2c(n1Cc1ccccc1)C(=O)c1ccc(Br)cc1-2`?
MARV entry inh: inconclusive; LASV entry inh: inconclusive; Shiga inhibitor: -3.3; Pf growth 96h: 2.33µM*; CHX counter: 1.1

How did CC1(C)Cc2cccc(OCC(=O)Nc3ccccc3F)c2O1 do in these assays?
Pf growth 48h: 3.0%; Pf growth 96h: 0.0%

Results for O=c1c(-c2ccc(O)cc2O)coc2cc(O)cc(O)c12 ?
Pf growth 48h: 86.7%; Shiga inhibitor: 6.1; Pf growth 96h: 1.17µM*; CHX counter: 1.9

Results for CCc1nnc(NC(=O)CSc2nnc3nc(C)cc(C)n23)s1 ?
MARV entry inh: inconclusive; Pf growth 48h: -9.6%; LASV entry inh: 6.7%[46.1 µM]; Shiga inhibitor: -4.1; Pf growth 96h: 2.08µM*; CHX counter: -1.3

How did CC1(c2ccccc2Cl)NC(=O)N(CC(=O)NCc2ccco2)C1=O (stereo not drawn) do in these assays?
MARV entry inh: -4.3%[46.1 µM]; Pf growth 48h: inactive; LASV entry inh: 1.5%; Shiga inhibitor: -5.7; Pf growth 96h: 23.9%; CHX counter: 6.0

Screening data as filed in PubChem BioAssay.
